Measured values as given in PubChem BioAssay AID1159580 (chemical genetic matrix, 2015).
Out of some 5,500 compounds screened, about 2,000 (36%) were called active. Another 18% or so got no clear call; they are omitted. The list shows a part of the results. Unmarked numbers belong to inactive results. Rule as the data show it: active = normalized growth mostly below about 0.91 (no sharp cut-off); inconclusive = no clear call, values can overlap the other calls; inactive = mostly above about 0.92.

Assay: chemical genetic growth profiling, strain panel (AID 1159580);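 also: tested at 20 µM; growth read once vehicle control cultures reached saturation at 30 °C; 1 = growth at the plate median or of vehicle wells; lower values mean less growth of the strain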
Details: growth OD

**Q.** Which normalized growth (S. cerevisiae deletion strains, locus YJR066W, strain TOR1, stronger effect = lower value) does the source give for `CC(C)=CCc1c(O)cc2occ(-c3ccc4c(c3)OCO4)c(=O)c2c1O` here?
**A.** 0.832

**Q.** And the normalized growth (S. cerevisiae deletion strains, locus YJR075W, strain HOC1, stronger effect = lower value)?
**A.** 0.994

**Q.** And the normalized growth (S. cerevisiae deletion strains, locus YKL068W, stronger effect = lower value)?
**A.** 1.01

**Q.** And the normalized growth (S. cerevisiae deletion strains, locus YKL085W, strain MDH1 (second series), stronger effect = lower value)?
**A.** 1

**Q.** And the normalized growth (S. cerevisiae deletion strains, locus YKL085W, strain MDH1, stronger effect = lower value)?
**A.** 1

**Q.** What about the normalized growth (S. cerevisiae deletion strains, locus YKL160W, strain elf1, stronger effect = lower value) of the same compound?
**A.** 0.934

**Q.** And the normalized growth (S. cerevisiae deletion strains, locus YKL190W, strain CNB1, stronger effect = lower value)?
**A.** 1.01

**Q.** And the normalized growth (S. cerevisiae deletion strains, locus YKR001C, strain vps1, stronger effect = lower value)?
**A.** 1.03

**Q.** What about the normalized growth (S. cerevisiae deletion strains, locus YKR026C, strain gcn3, stronger effect = lower value) of the same compound?
**A.** 0.992

**Q.** What about the normalized growth (S. cerevisiae deletion strains, locus YKR091W, strain srl3, stronger effect = lower value) of the same compound?
**A.** 1

**Q.** What about the normalized growth (S. cerevisiae deletion strains, locus YLL001W, strain dnm1, stronger effect = lower value) of the same compound?
**A.** 0.81 (active)

**Q.** What about the normalized growth (S. cerevisiae deletion strains, locus YLL026W, stronger effect = lower value) of the same compound?
**A.** 0.984

**Q.** And the normalized growth (S. cerevisiae deletion strains, locus YLL041C, strain sdh2, stronger effect = lower value)?
**A.** 0.991

**Q.** And the normalized growth (S. cerevisiae deletion strains, locus YLR027C, strain aat2, stronger effect = lower value)?
**A.** 0.918 (active)

**Q.** And the normalized growth (S. cerevisiae deletion strains, locus YLR039C, strain RIC1, stronger effect = lower value)?
**A.** 1.06

**Q.** And the normalized growth (S. cerevisiae deletion strains, locus YLR058C, strain SHM2, stronger effect = lower value)?
**A.** 1.02

**Q.** And the normalized growth (S. cerevisiae deletion strains, locus YLR102C, strain apc9, stronger effect = lower value)?
**A.** 1.03

**Q.** And the normalized growth (S. cerevisiae deletion strains, locus YLR113W, strain HOG1, stronger effect = lower value)?
**A.** 0.75 (active)

**Q.** And the normalized growth (S. cerevisiae deletion strains, locus YLR221C, strain rsa3, stronger effect = lower value)?
**A.** 0.865 (active)

**Q.** And the normalized growth (S. cerevisiae deletion strains, locus YLR258W, strain gsy2, stronger effect = lower value)?
**A.** 0.919

**Q.** What about the normalized growth (S. cerevisiae deletion strains, locus YLR262C, strain YPT6 (second series), stronger effect = lower value) of the same compound?
**A.** 0.911

**Q.** What about the normalized growth (S. cerevisiae deletion strains, locus YLR262C, strain YPT6, stronger effect = lower value) of the same compound?
**A.** 1.06

**Q.** What about the normalized growth (S. cerevisiae deletion strains, locus YLR268W, strain sec22, stronger effect = lower value) of the same compound?
**A.** 1

**Q.** And the normalized growth (S. cerevisiae deletion strains, locus YLR320W, strain mms22, stronger effect = lower value)?
**A.** 0.929

**Q.** What about the normalized growth (S. cerevisiae deletion strains, locus YLR330W, strain CHS5, stronger effect = lower value) of the same compound?
**A.** 1.01

**Q.** And the normalized growth (S. cerevisiae deletion strains, locus YLR342W, strain FKS1 (second series), stronger effect = lower value)?
**A.** 0.996

**Q.** What about the normalized growth (S. cerevisiae deletion strains, locus YLR342W, strain FKS1, stronger effect = lower value) of the same compound?
**A.** 0.952

**Q.** What about the normalized growth (S. cerevisiae deletion strains, locus YLR357W, strain rsc2, stronger effect = lower value) of the same compound?
**A.** 0.948

**Q.** What about the normalized growth (S. cerevisiae deletion strains, locus YLR370C, strain arc18, stronger effect = lower value) of the same compound?
**A.** 0.992

**Q.** What about the normalized growth (S. cerevisiae deletion strains, locus YLR371W, strain rom2, stronger effect = lower value) of the same compound?
**A.** 1.04

**Q.** What about the normalized growth (S. cerevisiae deletion strains, locus YLR384C, strain iki3, stronger effect = lower value) of the same compound?
**A.** 0.992

**Q.** And the normalized growth (S. cerevisiae deletion strains, locus YLR418C, strain cdc73, stronger effect = lower value)?
**A.** 1.01

**Q.** And the normalized growth (S. cerevisiae deletion strains, locus YML016C, strain PPZ1, stronger effect = lower value)?
**A.** 1.01

**Q.** What about the normalized growth (S. cerevisiae deletion strains, locus YML032C, strain rad52, stronger effect = lower value) of the same compound?
**A.** 1.02

**Q.** What about the normalized growth (S. cerevisiae deletion strains, locus YML120C, strain ndi1, stronger effect = lower value) of the same compound?
**A.** 0.895 (active)

**Q.** What about the normalized growth (S. cerevisiae deletion strains, locus YML124C, strain tub3, stronger effect = lower value) of the same compound?
**A.** 1.02

**Q.** What about the normalized growth (S. cerevisiae deletion strains, locus YMR058W, strain fet3, stronger effect = lower value) of the same compound?
**A.** 0.828 (active)

**Q.** And the normalized growth (S. cerevisiae deletion strains, locus YMR078C, strain ctf18, stronger effect = lower value)?
**A.** 1.03

**Q.** And the normalized growth (S. cerevisiae deletion strains, locus YMR125W, strain sto1, stronger effect = lower value)?
**A.** 0.957

**Q.** What about the normalized growth (S. cerevisiae deletion strains, locus YMR129W, stronger effect = lower value) of the same compound?
**A.** 0.982

**Q.** And the normalized growth (S. cerevisiae deletion strains, locus YMR205C, strain PFK2, stronger effect = lower value)?
**A.** 0.96

**Q.** What about the normalized growth (S. cerevisiae deletion strains, locus YMR223W, strain ubp8, stronger effect = lower value) of the same compound?
**A.** 1.02

**Q.** What about the normalized growth (S. cerevisiae deletion strains, locus YMR231W, strain pep5, stronger effect = lower value) of the same compound?
**A.** 0.993

**Q.** And the normalized growth (S. cerevisiae deletion strains, locus YMR263W, strain SAP30, stronger effect = lower value)?
**A.** 1

**Q.** What about the normalized growth (S. cerevisiae deletion strains, locus YMR307W, strain GAS1, stronger effect = lower value) of the same compound?
**A.** 1

**Q.** And the normalized growth (S. cerevisiae deletion strains, locus YNL067W, strain RPL9B, stronger effect = lower value)?
**A.** 1

**Q.** What about the normalized growth (S. cerevisiae deletion strains, locus YNL071W, strain lat1, stronger effect = lower value) of the same compound?
**A.** 0.949

**Q.** And the normalized growth (S. cerevisiae deletion strains, locus YNL128W, strain TEP1, stronger effect = lower value)?
**A.** 1.02

**Q.** What about the normalized growth (S. cerevisiae deletion strains, locus YNL153C, strain GIM3, stronger effect = lower value) of the same compound?
**A.** 1

**Q.** And the normalized growth (S. cerevisiae deletion strains, locus YNL183C, strain NPR1, stronger effect = lower value)?
**A.** 0.839

**Q.** What about the normalized growth (S. cerevisiae deletion strains, locus YNL209W, strain ssb2, stronger effect = lower value) of the same compound?
**A.** 0.937

**Q.** What about the normalized growth (S. cerevisiae deletion strains, locus YNL233W, strain BNI4, stronger effect = lower value) of the same compound?
**A.** 0.971

**Q.** And the normalized growth (S. cerevisiae deletion strains, locus YNL248C, strain rpa49, stronger effect = lower value)?
**A.** 0.962

**Q.** What about the normalized growth (S. cerevisiae deletion strains, locus YNL250W, strain rad50, stronger effect = lower value) of the same compound?
**A.** 1.04

**Q.** What about the normalized growth (S. cerevisiae deletion strains, locus YNL271C, strain bni1, stronger effect = lower value) of the same compound?
**A.** 1.03

**Q.** What about the normalized growth (S. cerevisiae deletion strains, locus YNL298W, strain CLA4, stronger effect = lower value) of the same compound?
**A.** 1.05

**Q.** And the normalized growth (S. cerevisiae deletion strains, locus YNL307C, strain MCK1, stronger effect = lower value)?
**A.** 1.02

**Q.** What about the normalized growth (S. cerevisiae deletion strains, locus YNL322C, strain KRE1 (second series), stronger effect = lower value) of the same compound?
**A.** 0.998

**Q.** And the normalized growth (S. cerevisiae deletion strains, locus YNL322C, strain KRE1, stronger effect = lower value)?
**A.** 1.01

**Q.** And the normalized growth (S. cerevisiae deletion strains, locus YNR049C, strain mso1, stronger effect = lower value)?
**A.** 0.982

**Q.** What about the normalized growth (S. cerevisiae deletion strains, locus YNR052C, strain pop2, stronger effect = lower value) of the same compound?
**A.** 1.03

**Q.** What about the normalized growth (S. cerevisiae deletion strains, locus YOL006C, strain TOP1, stronger effect = lower value) of the same compound?
**A.** 1.05

**Q.** What about the normalized growth (S. cerevisiae deletion strains, locus YOL012C, strain htz1) of the same compound?
**A.** 0.966

**Q.** And the normalized growth (S. cerevisiae deletion strains, locus YOL147C, strain pex11, stronger effect = lower value)?
**A.** 1.03

**Q.** And the normalized growth (S. cerevisiae deletion strains, locus YOR001W, strain rrp6, stronger effect = lower value)?
**A.** 0.857 (active)

**Q.** And the normalized growth (S. cerevisiae deletion strains, locus YOR061W, strain CKA2, stronger effect = lower value)?
**A.** 1.01

**Q.** And the normalized growth (S. cerevisiae deletion strains, locus YOR069W, strain VPS5, stronger effect = lower value)?
**A.** 1.01

**Q.** What about the normalized growth (S. cerevisiae deletion strains, locus YOR070C, strain gyp1, stronger effect = lower value) of the same compound?
**A.** 0.954

**Q.** And the normalized growth (S. cerevisiae deletion strains, locus YOR080W, strain dia2, stronger effect = lower value)?
**A.** 0.925

**Q.** And the normalized growth (S. cerevisiae deletion strains, locus YOR083W, strain WHI5, stronger effect = lower value)?
**A.** 0.925

**Q.** What about the normalized growth (S. cerevisiae deletion strains, locus YOR106W, strain vam3, stronger effect = lower value) of the same compound?
**A.** 0.899

**Q.** What about the normalized growth (S. cerevisiae deletion strains, locus YOR136W, strain idh2, stronger effect = lower value) of the same compound?
**A.** 1.03

**Q.** And the normalized growth (S. cerevisiae deletion strains, locus YOR144C, strain elg1, stronger effect = lower value)?
**A.** 1.02

**Q.** What about the normalized growth (S. cerevisiae deletion strains, locus YOR184W, strain ser1, stronger effect = lower value) of the same compound?
**A.** 1.05

**Q.** What about the normalized growth (S. cerevisiae deletion strains, locus YOR231W, strain MKK1, stronger effect = lower value) of the same compound?
**A.** 0.816 (active)

**Q.** What about the normalized growth (S. cerevisiae deletion strains, locus YOR265W, strain rbl2, stronger effect = lower value) of the same compound?
**A.** 0.968

**Q.** What about the normalized growth (S. cerevisiae deletion strains, locus YOR270C, strain vph1, stronger effect = lower value) of the same compound?
**A.** 0.729 (active)

**Q.** What about the normalized growth (S. cerevisiae deletion strains, locus YOR290C, strain snf2, stronger effect = lower value) of the same compound?
**A.** 0.916

**Q.** What about the normalized growth (S. cerevisiae deletion strains, locus YOR316C, strain cot1, stronger effect = lower value) of the same compound?
**A.** 1.02

**Q.** What about the normalized growth (S. cerevisiae deletion strains, locus YPL051W, strain arl3, stronger effect = lower value) of the same compound?
**A.** 0.877 (active)

**Q.** And the normalized growth (S. cerevisiae deletion strains, locus YPL055C, strain LGE1, stronger effect = lower value)?
**A.** 0.993

**Q.** And the normalized growth (S. cerevisiae deletion strains, locus YPL078C, strain atp4, stronger effect = lower value)?
**A.** 0.918

**Q.** And the normalized growth (S. cerevisiae deletion strains, locus YPL106C, strain sse1, stronger effect = lower value)?
**A.** 0.915

**Q.** And the normalized growth (S. cerevisiae deletion strains, locus YPL240C, strain hsp82, stronger effect = lower value)?
**A.** 0.974

**Q.** And the normalized growth (S. cerevisiae deletion strains, locus YPL241C, strain CIN2, stronger effect = lower value)?
**A.** 1.01

**Q.** What about the normalized growth (S. cerevisiae deletion strains, locus YPL256C, strain CLN2, stronger effect = lower value) of the same compound?
**A.** 0.808 (active)

**Q.** What about the normalized growth (S. cerevisiae deletion strains, locus YPR119W, strain clb2, stronger effect = lower value) of the same compound?
**A.** 1.02

**Q.** And the normalized growth (S. cerevisiae deletion strains, locus YPR141C, strain kar3, stronger effect = lower value)?
**A.** 1.03

**Q.** What about the normalized growth (S. cerevisiae deletion strains, locus YPR163C, strain tif3, stronger effect = lower value) of the same compound?
**A.** 1.02

**Q.** And the normalized growth (S. cerevisiae deletion strains, locus YPR167C, strain met16, stronger effect = lower value)?
**A.** 1.03

**Q.** What about the normalized growth (S. cerevisiae deletion strains, strain wtn01, stronger effect = lower value) of the same compound?
**A.** 1.02

**Q.** What about the normalized growth (S. cerevisiae strains, strain wild type, stronger effect = lower value) of the same compound?
**A.** 1
